Source: PubChem
Shown are actives, neighbours in structure and some others; about 2.5% of the full set was active somewhere.
STAT3 binder – STAT3 (human) binding; Small molecule microarray, His-STAT3 binding, anti-His fluorescence; calls only; AID 624138; 17,000 compounds, 0.2% hits;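 active means compounds whose four printed spots each show fluorescence over background unusually high for their array block, chance value under 7%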
NFkB SMM – binders of human NF-kappa-B p105. P19838. Small molecule microarray, anti-His fluorescence binding. calls only. 17,000 compounds, 1.3% hits. AID 624139;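 active means spot fluorescence over background significantly raised, with a chance value under 7% in all four replicate spots of the compound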;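 further: probe protein is his-tagged human p50 processed subunit at 1 µg/ml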
Target sequence (P19838 1-433 limits assumed): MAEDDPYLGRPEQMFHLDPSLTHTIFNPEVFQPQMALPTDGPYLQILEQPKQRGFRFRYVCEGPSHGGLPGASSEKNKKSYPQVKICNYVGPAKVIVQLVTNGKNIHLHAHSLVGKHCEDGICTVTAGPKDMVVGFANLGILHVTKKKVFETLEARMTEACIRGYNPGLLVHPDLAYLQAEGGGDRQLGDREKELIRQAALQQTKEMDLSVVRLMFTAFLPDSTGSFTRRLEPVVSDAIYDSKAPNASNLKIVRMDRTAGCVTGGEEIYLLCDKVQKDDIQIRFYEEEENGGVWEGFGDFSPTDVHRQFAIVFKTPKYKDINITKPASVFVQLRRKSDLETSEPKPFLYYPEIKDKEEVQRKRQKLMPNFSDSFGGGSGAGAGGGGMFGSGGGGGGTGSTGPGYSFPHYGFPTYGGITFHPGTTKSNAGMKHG
Myc binder – c-Myc (human) binding | small molecule microarray, His-c-Myc binding, anti-His fluorescence | calls only | P01106 | 17,000 compounds, 1.5% hits;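 active means spot fluorescence over background with P-value below 7% in all four replicate spots, showing protein binding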
p53 mut binder – mutant p53 (human) binding. calls only. 17,000 compounds, 0.4% hits. small molecule microarray binding, anti-GST fluorescence;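 active means compounds whose four printed spots each glow above background more than chance allows, each with a p-value under 7%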
Calls only; - = inactive; + = active, no number.

SMILES	STAT3 binder	NFkB SMM	Myc binder	p53 mut binder
COc1ccc(Cl)cc1NC(=S)NCCCN1CCCC1=O	-	-	+	-
COc1ccc(CCN2C(=O)C(NC(=O)C(C)(C)C)(C(F)(F)F)C3=C2CC(C)(C)CC3=O)cc1OC (stereo unspecified)	-	-	-	-
C[C@H](CO)N1C[C@H](C)[C@@H](CN(C)C)OCCCC[C@H](C)Oc2ccc(NC(=O)Nc3cccc4ccccc34)cc2C1=O	-	-	-	+
COC(=O)c1c(NC(=O)CSc2ncnc3sc(C)c(C)c23)sc(C)c1C	-	-	-	-
Cc1c(CCC(=O)O)c(=O)oc2cc(O)c(Cl)cc12	-	-	-	-
Cc1ccc(S(=O)(=O)NC(=O)COc2cccc3ccccc23)c(C)c1	-	-	+	-
COc1cc(S(=O)(=O)n2nnc3ccccc32)c(OC)cc1Cl	-	-	+	-
COc1ccc(OC)c(NC(=O)CSc2nnnn2C)c1	-	-	-	-
C=CCOC(=O)[C@H]1[C@@H]2C(=O)O[C@@H](c3ccccc3)[C@@H](c3ccccc3)N2[C@@H](c2ccc(OCCOC(=O)[C@@H]3C[C@@H]4C(=O)N5CCC[C@H]5C(=O)N4[C@@H]3c3cccc(OCCO)c3)cc2)[C@]12C(=O)Nc1ccccc12	-	-	-	-
COc1cc2c(cc1O)C(=O)CC1C(C)(C)C(=O)CCC21C (stereo unspecified)	-	-	-	-
CC1(C)CC[C@@]2(C(=O)O[C@@H]3O[C@H](CO)[C@@H](O)[C@H](O)[C@H]3O)C(C1)C1=CCC3[C@@]4(C)CC[C@@H](O[C@@H]5O[C@H](C(=O)O)[C@@H](O[C@@H]6OC[C@@H](O)[C@H](O)[C@H]6O)[C@H](O)[C@H]5O)C(C)(C)C4CC[C@@]3(C)[C@]1(C)C[C@H]2O (stereo partly specified)	-	-	-	-
Cc1n[nH]c(C)c1C(=O)CC1(O)C(=O)Nc2ccc(Br)cc21 (stereo unspecified)	-	-	-	-
c1ccc(-c2cn3c4ccccc4n(CCN4CCOCC4)c3n2)cc1	-	-	+	-
CCCN(C)C[C@H]1OCCCC[C@@H](C)Oc2ccc(NS(=O)(=O)c3ccc(Cl)cc3)cc2C(=O)N([C@@H](C)CO)C[C@H]1C	-	-	-	-
COc1cc(C2c3cc(O[C@@H]4O[C@H](CO)[C@@H](O)[C@H](O)[C@H]4O)c(OC)cc3CC(CO)C2CO)ccc1O (stereo partly specified)	-	-	-	-
O=C1NC(=O)c2cc(Nc3ccc(F)cc3)c(Nc3ccc(F)cc3)cc21	-	-	-	+
CCOC(=O)c1c(NC(=O)C2CC(c3ccccc3O)=NO2)sc2c1CCCC2 (stereo unspecified)	-	-	-	-
CC(C)(C)C(=O)CSc1nnc(-c2ccco2)n1Cc1ccco1	-	-	-	-
CN(C)CCCNc1oc(-c2ccccc2F)nc1C#N	-	-	+	-
CC1(C)CC[C@]2(C(=O)O[C@@H]3O[C@H](CO)[C@@H](O)[C@H](O)[C@H]3O)CC[C@]3(C)C(=CCC4[C@@]5(C)CC[C@H](O[C@@H]6OC[C@H](O)[C@H](O)[C@H]6O[C@@H]6O[C@H](CO)[C@@H](O)[C@H](O)[C@H]6O[C@@H]6OC[C@H](O)[C@H](O)[C@H]6O)[C@@](C)(CO)C5CC[C@]43C)C2C1 (stereo partly specified)	-	+	-	-
CC1=CC(C)(C)N2C(=O)C(=O)c3cc(OC(=O)CN4C(=O)c5cccc6cccc(c56)C4=O)cc1c32	-	-	-	-
C[C@@H]1CN([C@H](C)CO)C(=O)c2cc(NC(=O)c3ccncc3)ccc2O[C@@H](C)CCCCO[C@@H]1CN(C)C(=O)Nc1cccc2ccccc12	+	-	-	-
C[C@@H]1CCCCO[C@H](CN(C)Cc2ccccc2)[C@H](C)CN([C@@H](C)CO)C(=O)c2cc(N(C)C)ccc2O1	-	-	-	-
CCCC(NS(=O)(=O)c1ccc(C)cc1)C(=O)O (stereo unspecified)	-	-	+	-
C[C@@H]1CN([C@@H](C)CO)C(=O)c2cc(NC(=O)c3ccncc3)ccc2O[C@@H](C)CCCCO[C@H]1CN(C)C(=O)Nc1cccc2ccccc12	-	+	+	-
SMILES	STAT3 binder	NFkB SMM	Myc binder	p53 mut binder
CCCN(C)C[C@H]1OCCCC[C@H](C)Oc2ccc(NS(=O)(=O)c3ccc(OC)cc3)cc2C(=O)N([C@H](C)CO)C[C@H]1C	-	-	-	+
COCc1c(Br)c(C)nc(OCC(=O)O)c1C#N	-	+	+	-
C=CCn1c(SCC(=O)O)nnc1-c1cccc(C)c1	-	-	+	-
CCOc1ccccc1C(=O)Oc1c(S(=O)(=O)c2ccc(C)cc2)c(C)nn1-c1ccccc1	-	-	+	-
C[C@@H]1CN([C@@H](C)CO)C(=O)c2cc(NS(C)(=O)=O)ccc2O[C@@H](C)CCCCO[C@@H]1CN(C)C(=O)CCC(F)(F)F	-	-	+	-
N#Cc1ccc(-c2cccs2)nc1SCC(=O)Nc1sc2c(c1C#N)CCCC2	-	-	+	-
COC(=O)c1ccc(COc2ccc3c(C)cc(=O)oc3c2)o1	-	-	-	-
C[C@@H]1O[C@@H](O[C@H]2[C@@H](O)[C@@H](C)O[C@@H](O[C@H]3[C@H](O)[C@@H](O)[C@H](O[C@H]4CC[C@@]5(C)C(CC[C@]6(C)C5C=CC5=C7CC(C)(C)CC[C@]7(CO)CC[C@]56C)[C@]4(C)CO)O[C@@H]3CO)[C@@H]2O[C@@H]2O[C@H](CO)[C@@H](O)[C@H](O)[C@H]2O)[C@H](O)[C@H](O)[C@H]1O (stereo partly specified)	-	+	+	-
CC1=C(C(=O)Nc2ccccc2)C(c2ccccc2OCc2ccccc2)n2nnnc2N1 (stereo unspecified)	-	-	-	-
CC1=C(/C=C/C(C)=C\C=C\C(C)=C\C(=O)Nc2ccc(O)cc2)C(C)(C)CCC1	-	-	-	-
C[C@@H]1CCCCO[C@@H](CN(C)CC2CCCCC2)[C@H](C)CN([C@H](C)CO)C(=O)c2cc(NS(C)(=O)=O)ccc2O1	-	+	-	-
Cc1ccc(S(=O)(=O)NC(=O)CSc2nc3ccccc3s2)cc1	-	-	+	-
Cn1c(SCC(=O)Nc2ccnc3ccccc23)nnc1-c1ccncc1	-	-	-	-
Cc1sc2nc3c4ccccc4c(NCc4ccccn4)nn3c(=O)c2c1C	-	-	-	-
Cc1cc(S(=O)(=O)NCC(=O)O)ccc1F	-	-	+	-
O=C(CN1C(=O)c2ccccc2C1=O)Nc1ccc(S(=O)(=O)N2CCCCCC2)cc1	-	-	-	-
